One sequence from PMC7862700, “An all-to-all approach to the identification of sequence-specific readers for epigenetic DNA modifications on cytosine” can be followed below.

Holding throughout (experiment): DAPPL (digital affinity profiling via proximity ligation, sequencing); 10 mM Tris-HCl pH 7.5, 50 mM NaCl, 1 mM DTT, 4% glycerol, room temperature, 30 min; GST-TFs on glutathione beads, 16-mer random dsDNA library, 0.1% formaldehyde crosslink after washing; high values mean tight binding
Common to all, as to conditions: protein: recombinant; tags: N-terminal GST; dsDNA, one strand shown

For one experiment, the target named is T1, FLI1 (Homo sapiens, UniProt Q01543 1-452).
T1 sequence: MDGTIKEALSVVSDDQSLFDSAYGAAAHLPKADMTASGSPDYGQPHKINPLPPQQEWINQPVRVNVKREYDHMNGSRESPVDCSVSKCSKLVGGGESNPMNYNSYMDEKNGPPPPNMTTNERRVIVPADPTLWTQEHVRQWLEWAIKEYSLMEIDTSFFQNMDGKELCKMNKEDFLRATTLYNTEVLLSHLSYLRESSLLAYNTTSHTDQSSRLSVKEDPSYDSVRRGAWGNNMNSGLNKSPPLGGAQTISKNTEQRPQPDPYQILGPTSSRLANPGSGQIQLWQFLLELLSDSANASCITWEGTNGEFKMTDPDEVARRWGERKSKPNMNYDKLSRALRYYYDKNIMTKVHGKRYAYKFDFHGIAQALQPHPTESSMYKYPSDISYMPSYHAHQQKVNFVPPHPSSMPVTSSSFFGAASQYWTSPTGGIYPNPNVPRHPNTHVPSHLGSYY
The essentials:
(§1)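 Human transcription factors were made in yeast as GST fusions, captured on glutathione beads and barcoded with DNA. With a tag-only sample included, the pool was incubated with 200 nmole of a random double-stranded 16-mer DNA library in Tris/NaCl/DTT/glycerol buffer at room temperature for 30 min, then crosslinked with 0.1% formaldehyde after washing, ligated by proximity, amplified and sequenced. For binding signal, each hexamer's read frequency for a factor is divided by its frequency for the tag-only sample.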

In a further experiment the target is T2, ELK1 (Homo sapiens, UniProt P19419 1-428).
T2 sequence: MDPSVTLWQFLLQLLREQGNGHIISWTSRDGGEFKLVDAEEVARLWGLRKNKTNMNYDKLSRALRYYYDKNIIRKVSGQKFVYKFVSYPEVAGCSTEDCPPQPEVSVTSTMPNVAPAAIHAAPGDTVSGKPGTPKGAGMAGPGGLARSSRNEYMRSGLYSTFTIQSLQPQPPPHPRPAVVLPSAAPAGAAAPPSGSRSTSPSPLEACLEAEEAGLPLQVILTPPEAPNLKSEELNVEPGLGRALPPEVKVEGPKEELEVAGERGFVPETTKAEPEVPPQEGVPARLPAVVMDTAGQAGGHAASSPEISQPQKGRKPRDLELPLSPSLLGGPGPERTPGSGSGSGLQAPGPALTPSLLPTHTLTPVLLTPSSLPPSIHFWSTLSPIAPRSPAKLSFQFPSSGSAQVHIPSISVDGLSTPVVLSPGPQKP
The essentials: as §1

The target of the next experiment is T3, GABPA (Homo sapiens, UniProt Q06546 1-454).
T3 sequence: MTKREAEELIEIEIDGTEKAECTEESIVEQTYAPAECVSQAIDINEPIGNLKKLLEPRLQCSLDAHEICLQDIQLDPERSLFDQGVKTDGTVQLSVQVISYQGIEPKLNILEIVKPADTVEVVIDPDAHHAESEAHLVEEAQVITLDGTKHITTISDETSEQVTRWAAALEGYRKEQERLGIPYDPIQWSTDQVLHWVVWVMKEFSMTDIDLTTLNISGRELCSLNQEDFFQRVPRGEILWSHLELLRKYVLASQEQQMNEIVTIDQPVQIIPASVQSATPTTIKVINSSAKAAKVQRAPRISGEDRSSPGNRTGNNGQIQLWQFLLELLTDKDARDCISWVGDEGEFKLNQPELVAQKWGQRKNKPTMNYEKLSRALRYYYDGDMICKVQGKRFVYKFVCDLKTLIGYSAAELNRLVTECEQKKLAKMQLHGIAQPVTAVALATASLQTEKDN
The essentials:
as §1

Another experiment deals with T4, ERG (Homo sapiens, UniProt P11308 1-479).
T4 sequence: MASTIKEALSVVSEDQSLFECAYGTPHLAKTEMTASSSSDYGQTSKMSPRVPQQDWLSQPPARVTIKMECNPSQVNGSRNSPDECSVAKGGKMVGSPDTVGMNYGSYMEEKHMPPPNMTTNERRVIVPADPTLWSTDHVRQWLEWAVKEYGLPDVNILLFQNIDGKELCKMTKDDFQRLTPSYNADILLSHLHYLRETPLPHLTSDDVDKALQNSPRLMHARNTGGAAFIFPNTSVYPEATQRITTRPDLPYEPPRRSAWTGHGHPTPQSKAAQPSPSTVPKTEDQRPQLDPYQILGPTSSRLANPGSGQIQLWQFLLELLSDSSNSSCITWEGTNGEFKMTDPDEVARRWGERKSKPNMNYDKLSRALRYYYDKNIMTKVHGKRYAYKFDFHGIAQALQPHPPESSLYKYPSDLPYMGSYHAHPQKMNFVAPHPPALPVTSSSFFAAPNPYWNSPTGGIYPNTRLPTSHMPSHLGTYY
The essentials:
as §1

In another experiment the target is ELF1 (Homo sapiens, UniProt P32519 1-619). The essentials: as §1
Chain of ELF1 (P32519 whole entry): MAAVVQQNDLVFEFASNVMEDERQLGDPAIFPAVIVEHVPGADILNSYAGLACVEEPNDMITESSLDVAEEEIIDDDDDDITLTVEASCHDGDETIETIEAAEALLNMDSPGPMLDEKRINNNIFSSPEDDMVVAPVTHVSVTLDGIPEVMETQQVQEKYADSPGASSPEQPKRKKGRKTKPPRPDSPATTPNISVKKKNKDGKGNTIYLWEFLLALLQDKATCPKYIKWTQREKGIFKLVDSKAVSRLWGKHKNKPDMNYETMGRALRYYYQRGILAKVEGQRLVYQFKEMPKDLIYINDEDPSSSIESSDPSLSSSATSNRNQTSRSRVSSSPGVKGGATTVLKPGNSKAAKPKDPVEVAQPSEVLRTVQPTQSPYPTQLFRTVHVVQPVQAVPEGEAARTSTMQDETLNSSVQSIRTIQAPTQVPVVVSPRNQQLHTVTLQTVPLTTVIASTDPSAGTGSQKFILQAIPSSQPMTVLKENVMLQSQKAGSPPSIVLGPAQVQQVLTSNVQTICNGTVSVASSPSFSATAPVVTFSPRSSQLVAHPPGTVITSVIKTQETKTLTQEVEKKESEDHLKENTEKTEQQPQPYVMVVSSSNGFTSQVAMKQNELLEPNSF
A further experiment has as its target SPIB (Homo sapiens, UniProt Q01892 1-262). The essentials:
as §1

The next experiment has as its target ELF4 (Homo sapiens, UniProt Q99607 1-663). The procedure, abridged:
as §1

The target in a further experiment is T5, ETV2 (Homo sapiens, UniProt O00321 1-342).
T5 sequence: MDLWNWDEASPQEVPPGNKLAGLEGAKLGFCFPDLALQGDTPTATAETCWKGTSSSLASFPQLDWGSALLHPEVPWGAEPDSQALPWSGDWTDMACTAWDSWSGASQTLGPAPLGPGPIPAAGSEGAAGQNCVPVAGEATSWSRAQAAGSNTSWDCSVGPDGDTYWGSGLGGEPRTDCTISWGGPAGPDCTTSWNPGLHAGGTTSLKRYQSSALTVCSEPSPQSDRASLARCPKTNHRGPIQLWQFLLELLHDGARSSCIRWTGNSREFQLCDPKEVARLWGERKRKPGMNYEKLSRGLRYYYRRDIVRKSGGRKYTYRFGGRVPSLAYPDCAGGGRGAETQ
The procedure, abridged:
as §1

The target in another experiment is T6, ELF3 (Homo sapiens, UniProt P78545 1-371).
T6 sequence: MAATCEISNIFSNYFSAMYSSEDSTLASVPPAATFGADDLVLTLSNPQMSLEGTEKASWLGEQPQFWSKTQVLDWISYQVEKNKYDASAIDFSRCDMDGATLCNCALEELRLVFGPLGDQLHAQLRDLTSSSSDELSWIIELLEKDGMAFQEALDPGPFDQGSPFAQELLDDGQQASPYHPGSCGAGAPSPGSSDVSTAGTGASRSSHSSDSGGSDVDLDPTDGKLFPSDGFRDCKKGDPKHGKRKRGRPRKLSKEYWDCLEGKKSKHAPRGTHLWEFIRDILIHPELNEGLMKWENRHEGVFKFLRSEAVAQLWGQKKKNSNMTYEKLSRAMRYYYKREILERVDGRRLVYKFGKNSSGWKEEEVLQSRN
The essentials: as §1

Another experiment addresses ETV1 (Homo sapiens, UniProt P50549 1-477). The essentials:
as §1

Another experiment has as its target T7, ETV3L (Homo sapiens, UniProt Q6ZN32 1-361).
T7 sequence: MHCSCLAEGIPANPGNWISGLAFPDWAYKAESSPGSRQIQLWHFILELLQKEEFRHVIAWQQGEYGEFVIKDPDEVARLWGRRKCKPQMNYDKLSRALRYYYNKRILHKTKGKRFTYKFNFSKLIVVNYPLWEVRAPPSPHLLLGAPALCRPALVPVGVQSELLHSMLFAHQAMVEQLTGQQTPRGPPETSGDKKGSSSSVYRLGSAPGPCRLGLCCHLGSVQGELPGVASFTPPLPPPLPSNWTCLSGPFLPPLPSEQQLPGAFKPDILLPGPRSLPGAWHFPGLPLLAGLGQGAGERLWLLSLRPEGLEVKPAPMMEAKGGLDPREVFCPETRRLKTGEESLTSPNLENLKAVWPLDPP
The essentials:
as §1

The next experiment addresses T8, ETS2 (Homo sapiens, UniProt P15036 1-469).
T8 sequence: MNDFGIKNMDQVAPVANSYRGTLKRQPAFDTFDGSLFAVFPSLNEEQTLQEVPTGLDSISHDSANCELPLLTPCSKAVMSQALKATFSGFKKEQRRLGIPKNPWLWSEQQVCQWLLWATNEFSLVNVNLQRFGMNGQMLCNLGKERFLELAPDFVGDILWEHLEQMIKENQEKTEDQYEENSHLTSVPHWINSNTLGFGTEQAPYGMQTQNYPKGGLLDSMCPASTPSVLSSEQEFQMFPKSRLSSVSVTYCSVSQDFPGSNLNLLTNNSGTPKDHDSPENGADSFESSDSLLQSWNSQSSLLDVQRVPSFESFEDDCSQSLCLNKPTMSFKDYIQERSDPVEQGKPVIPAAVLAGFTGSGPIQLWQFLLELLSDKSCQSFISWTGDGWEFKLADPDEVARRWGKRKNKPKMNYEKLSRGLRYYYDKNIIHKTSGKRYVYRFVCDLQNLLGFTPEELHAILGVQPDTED
The essentials:
as §1

The next experiment addresses T9, ETV7 (Homo sapiens, UniProt Q9Y603 1-341).
T9 sequence: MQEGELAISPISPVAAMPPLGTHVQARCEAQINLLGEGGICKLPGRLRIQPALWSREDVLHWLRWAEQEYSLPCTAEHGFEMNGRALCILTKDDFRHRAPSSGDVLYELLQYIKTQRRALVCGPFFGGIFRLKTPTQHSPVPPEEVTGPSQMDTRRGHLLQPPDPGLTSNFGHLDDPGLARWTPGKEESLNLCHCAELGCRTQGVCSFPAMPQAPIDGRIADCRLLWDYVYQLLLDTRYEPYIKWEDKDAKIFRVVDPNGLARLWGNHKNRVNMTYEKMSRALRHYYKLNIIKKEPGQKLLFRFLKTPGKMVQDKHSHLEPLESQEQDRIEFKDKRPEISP
The procedure, abridged: as §1

The next experiment deals with T10, ETV3 (Homo sapiens, UniProt P41162-2 1-143).
T10 sequence: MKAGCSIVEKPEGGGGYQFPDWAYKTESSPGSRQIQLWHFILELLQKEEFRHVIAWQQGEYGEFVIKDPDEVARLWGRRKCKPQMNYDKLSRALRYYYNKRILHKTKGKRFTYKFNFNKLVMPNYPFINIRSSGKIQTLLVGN
The essentials:
as §1

Another experiment deals with ETV6 (Homo sapiens, UniProt P41212 1-452). The essentials: as §1
Chain of ETV6 (P41212 whole entry): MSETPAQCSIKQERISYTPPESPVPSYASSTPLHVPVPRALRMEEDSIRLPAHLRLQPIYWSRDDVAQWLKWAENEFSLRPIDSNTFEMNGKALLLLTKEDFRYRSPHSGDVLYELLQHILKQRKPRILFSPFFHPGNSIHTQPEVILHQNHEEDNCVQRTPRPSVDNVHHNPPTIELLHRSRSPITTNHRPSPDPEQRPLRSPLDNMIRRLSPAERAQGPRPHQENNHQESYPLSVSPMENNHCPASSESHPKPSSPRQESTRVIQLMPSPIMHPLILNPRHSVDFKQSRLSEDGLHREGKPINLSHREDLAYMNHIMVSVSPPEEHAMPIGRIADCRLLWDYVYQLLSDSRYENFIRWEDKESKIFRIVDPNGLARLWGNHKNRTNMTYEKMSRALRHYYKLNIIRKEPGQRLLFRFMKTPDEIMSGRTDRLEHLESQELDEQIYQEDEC

Chain of SPIB (Q01892 whole entry): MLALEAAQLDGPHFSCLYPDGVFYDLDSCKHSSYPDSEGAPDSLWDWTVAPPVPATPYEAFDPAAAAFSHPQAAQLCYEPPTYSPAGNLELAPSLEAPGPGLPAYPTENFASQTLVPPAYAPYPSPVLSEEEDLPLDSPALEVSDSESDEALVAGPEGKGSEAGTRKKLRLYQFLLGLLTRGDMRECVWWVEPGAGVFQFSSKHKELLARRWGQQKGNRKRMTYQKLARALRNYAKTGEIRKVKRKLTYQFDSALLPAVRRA
Chain of ETV1 (P50549 whole entry): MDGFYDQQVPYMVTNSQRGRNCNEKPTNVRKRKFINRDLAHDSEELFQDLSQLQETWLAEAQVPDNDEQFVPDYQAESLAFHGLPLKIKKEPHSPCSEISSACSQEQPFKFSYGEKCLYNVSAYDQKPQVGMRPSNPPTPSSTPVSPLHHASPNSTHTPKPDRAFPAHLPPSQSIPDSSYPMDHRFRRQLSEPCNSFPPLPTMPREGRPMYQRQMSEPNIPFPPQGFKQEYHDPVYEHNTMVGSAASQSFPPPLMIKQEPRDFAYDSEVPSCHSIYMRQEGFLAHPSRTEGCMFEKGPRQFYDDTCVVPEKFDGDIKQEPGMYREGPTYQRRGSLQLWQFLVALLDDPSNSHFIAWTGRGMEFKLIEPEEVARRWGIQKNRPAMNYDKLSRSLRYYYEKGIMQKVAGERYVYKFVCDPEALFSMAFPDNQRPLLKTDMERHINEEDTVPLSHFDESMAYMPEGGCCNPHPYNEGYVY
Chain of ELF4 (Q99607 whole entry): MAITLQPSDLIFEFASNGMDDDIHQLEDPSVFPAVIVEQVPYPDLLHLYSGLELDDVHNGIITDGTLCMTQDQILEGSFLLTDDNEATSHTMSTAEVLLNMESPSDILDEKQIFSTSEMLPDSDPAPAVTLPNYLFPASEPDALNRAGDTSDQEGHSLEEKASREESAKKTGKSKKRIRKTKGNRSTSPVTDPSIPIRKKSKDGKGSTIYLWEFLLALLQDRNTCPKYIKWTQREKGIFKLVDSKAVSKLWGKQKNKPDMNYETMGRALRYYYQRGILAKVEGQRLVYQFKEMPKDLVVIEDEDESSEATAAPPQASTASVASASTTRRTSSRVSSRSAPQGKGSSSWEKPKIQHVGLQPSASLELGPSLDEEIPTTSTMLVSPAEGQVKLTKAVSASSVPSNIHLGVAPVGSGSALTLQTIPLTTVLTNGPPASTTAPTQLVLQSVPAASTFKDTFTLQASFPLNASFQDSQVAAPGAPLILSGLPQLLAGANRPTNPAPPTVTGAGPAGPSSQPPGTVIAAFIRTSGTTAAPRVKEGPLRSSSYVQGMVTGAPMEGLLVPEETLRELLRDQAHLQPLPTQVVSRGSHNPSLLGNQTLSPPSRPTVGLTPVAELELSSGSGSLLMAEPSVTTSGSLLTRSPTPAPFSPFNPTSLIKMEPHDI

As to TCAGAT, the binding signal with FLI1 was 1.01 fold enrichment (6-mer frequency, TF over GST control); with ELK1, 1.05 fold enrichment (6-mer frequency, TF over GST control); with GABPA, 1.03 fold enrichment (6-mer frequency, TF over GST control); with ERG it was 1.06 fold enrichment (6-mer frequency, TF over GST control); with ELF1, 1.04 fold enrichment (6-mer frequency, TF over GST control); with SPIB, 1.02 fold enrichment (6-mer frequency, TF over GST control). Also, the binding signal is 1.02 fold enrichment (6-mer frequency, TF over GST control) in the experiment with ELF4; 1.08 fold enrichment (6-mer frequency, TF over GST control) in the experiment with ETV2; 1.08 fold enrichment (6-mer frequency, TF over GST control) in the experiment with ELF3; 1.05 fold enrichment (6-mer frequency, TF over GST control) with ETV1; 1 fold enrichment (6-mer frequency, TF over GST control) in the experiment with ETV3L; 1.02 fold enrichment (6-mer frequency, TF over GST control) in the experiment with ETS2. Moreover, the binding signal with ETV7 was 1.03 fold enrichment (6-mer frequency, TF over GST control); with ETV3 it was 1.02 fold enrichment (6-mer frequency, TF over GST control); with ETV6 it was 1.08 fold enrichment (6-mer frequency, TF over GST control).
